# High-throughput results (PubChem BioAssay)
# Vaccinia mCherry – vaccinia inhibition (mCherry reporter). 0.63% of 310,000 active. Vaccinia virus mCherry reporter infection, fluorescence. Potency, µM (highest dose often 36.5 µM), without a hit: at the top dose activity change, negative = inhibition, usual class: inhibitors. AID 720579; calls by dose curve; tested in A549 cells; further: potency means the concentration at half of the fitted maximal effect; nearly all actives have a fitted effect of over 35% in size
# Vaccinia Venus – vaccinia inhibition (Venus reporter); Vaccinia virus Venus reporter expression, fluorescence; Potency, µM (highest dose often 36.5 µM), without a hit: at the top dose activity change, negative = inhibition, actives largely listed as inhibitors; 0.46% of 330,000 active; calls by dose curve; tested in A549 cells; further: potency means the concentration at half of the fitted maximal effect; nearly all actives have a fitted effect of over 30% in size
# FMDV inh – foot and mouth disease virus antiviral activity. FMDV antiviral cell-based qHTS. Potency, µM (top dose mostly 57.9 µM), without a hit: top-dose activity change, negative = inhibition, hits mostly inhibitors. 1.2% of 410,000 active. AID 1159524; calls by dose curve; tested in HEK293T cells; further: read-out not given here; potency means the concentration at half of the fitted maximal effect; nearly all actives have a fitted effect of over 45% in size
# Lassa entry inh – Lassa virus entry inhibition; Lassa virus pseudotype entry inhibition, cell reporter; Potency, µM (highest dose often 37.9 µM), without a hit: top-dose activity change, negative = inhibition, most hits filed as inhibitors; 1.2% of 300,000 active; AID 540256; calls by dose curve; tested in HEK293 cells; further: potency means the concentration at half of the fitted maximal effect; nearly all actives have a fitted effect of over 50% in size
# MARV entry inh – Marburg virus entry inhibition; 1.8% of 300,000 active; Marburg virus pseudotyped entry inhibition, cell reporter; Potency, µM (doses to about 37.8 µM), without a hit: at the highest dose activity change, negative = inhibition, most hits filed as inhibitors; calls by dose curve; tested in HEK293 cells; further: potency means the concentration at half of the fitted maximal effect
# HCMV inh – human cytomegalovirus inhibition; HFF cells, HCMV-luciferase reporter, 72 h; hits give low values; activity change, negative = inhibition, % at 57.5 µM; 4.5% of 410,000 active; in the data active means activity change below about -60%; inconclusive means no clear call, values can overlap the other calls; inactive means above about -39%
#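 Human foreskin fibroblasts infected with luciferase-reporter HCMV at MOI 1 PFU/cell, compounds at two doses. Luciferase measured 72 h post infection; normalized to buffer-only basal and Salinomycin (10uM) controls.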
# * = called active by the depositor; i = inactive; ? = inconclusive; . = no result given; ! = not active in a repeat; [ ] = dose if it differs, or a comment. Hits are enriched below; roughly 6.5% of the tested compounds scored in any of these assays. On the % scale 0 is the no-effect control and ±100 the full control effect.
SMILES,Vaccinia mCherry,Vaccinia Venus,FMDV inh,Lassa entry inh,MARV entry inh,HCMV inh
C=CC1=C(C)C2=CC3=NC(=C(CC(=O)[O-])C4=NC(=C(C)C4=C([O-])[O-])C=c4[n-]c(c(C)c4CC)=CC1=N2)C(CCC(=O)[O-])C3C.[Cu+2].[Na+].[Na+].[Na+] (stereo not given),-18%,-6%,?,.,.,.
Cc1ccc(C)c(C2=NNC(=NCc3ccccc3)SC2)c1,-8%,-15%,6%,?,?,-66*
CCC(C)c1ccc(NC(=S)NC2CCN(Cc3ccccc3)CC2)cc1 (stereo not given),?,10µM*,?,?,11µM*,-98*
N=c1c(C(=O)NCC2CCCO2)cc2c(=O)n3ccccc3nc2n1Cc1ccccc1Cl (stereo not given),i,-5%,-23%,?,11µM*,-101*
Cc1ccc(CN2C(=O)COCc3cc(-c4cccc(CO)c4)ccc32)cc1,.,.,.,.,.,-10
Cn1c(=O)c2[nH]c(CCCCCCCCc3nc4ccccc4[nH]3)nc2n(C)c1=O,?,-27%,13µM*,11µM*,?,-91*
O=C(c1cnn2c1NC(=C1CC1)C=C2C(F)F)N1CCc2ccccc21,-7%,-21%,.,.,.,.
Cc1ccc(NC(=O)C2CCCN(S(=O)(=O)c3cccc4cccnc34)C2)cc1Cl (stereo not given),-30%,-24%,?,?,?,-7
OC[C@H]1O[C@H](c2ccccc2)C=C[C@H]1O,.,.,.,.,-8%[14.2 µM],.
N/C(=C\c1ccccc1)c1ccncc1,48%,15%,.,.,.,.
COc1ccc(Cc2c3cc(OC)c(OC)cc3cc[n+]2C)cc1OC,i,-7%,-10%,.,.,.
CN(Cc1ccc(Cl)cc1Cl)C(=O)c1cccc(S(=O)(=O)N2CCN(c3ccccc3)CC2)c1,-10%,-26%,?,?,?,?
COCc1c(C(=O)N2CCCC(C)C2)cnn1-c1nccc(-c2cc(C)sc2C)n1 (stereo not given),-5%,-3%,26%,.,.,.
Cc1noc(C)c1-c1ccc2ncnc(N(C)Cc3ccco3)c2c1,-20%,-29%,6%,.,.,.
Cn1c(=O)c2c(nc(N3CCOCC3)n2Cc2ccc(Br)cc2)n(C)c1=O,20%,24%,-4%,3%[46.1 µM],0%[46.1 µM],-1
Cc1cccc(Cl)c1N=CN1c2ccccc2-n2cccc2C1CCc1ccccc1 (stereo not given),.,.,.,.,.,8
Cc1cc(C(C)(C)C)cc(C)c1C[n+]1ccc2ccccc2c1,.,.,?,.,.,-96*
COc1ccccc1C1CN(Cc2cnn(C)c2C)Cc2ccccc2O1 (stereo not given),-18%,-1%,-10%,.,.,.
CCN1CCCC1CNC(=O)c1cnn(-c2nccc(-c3ccccc3F)n2)c1C (stereo not given),-3%,5%,-6%,.,.,.
O=C(CCN1CCOCC1)c1ccc(N2CCCCC2)cc1,?,?,3%,.,.,-13
CCN1CCN(c2cc(C)c3cc(NC(=O)c4cc(OC)cc(OC)c4)ccc3n2)CC1,-29%,-26%,14%,?,?,-90*!
COc1ccc(/C=C/C(O)=C2/C(=O)NC3(C)CC2c2ccccc2O3)c(OC)c1OC (stereo not given),.,.,?,.,.,-65*
CCOc1ccccc1NC(=O)COC(=O)/C=C/c1ccc(OC)c(OC)c1,-18%,-16%,18µM*,-22%,?,?
Cc1ccc(-n2nc3c(=O)n(C(C)C(=O)O)nc(C)c3c2C)cc1 (stereo not given),-3%,-9%,-19%,-8%[46.1 µM],14%[46.1 µM],-29
O=C(CCS(=O)(=O)c1ccccc1)Nc1ccccn1,-7%,-6%,4%,?,8%[46.1 µM],-24
SMILES,Vaccinia mCherry,Vaccinia Venus,FMDV inh,Lassa entry inh,MARV entry inh,HCMV inh
CCOCCCN(Cc1ccco1)C(=O)c1cc2c(=O)[nH]c3ccc(C)cc3c2s1,?,-29%,-15%,.,?,-63*!
Cc1ccc(-c2nnc(Nc3ccc(F)cc3)c3ccccc23)cc1S(=O)(=O)N1CCN(C)CC1,-13%,-28%,-20%,?,-23%[46.1 µM],-102*
CCc1ccccc1N1CC(c2nnc(NC(=O)c3ccco3)s2)CC1=O (stereo not given),-12%,-16%,-2%,13%[46.1 µM],2%[46.1 µM],-4
CCOC(=O)[C@]12CCCC=C1N(Cc1ccc3c(c1)OCO3)C(=O)[C@H](CC(=O)NCc1cccc(C(F)(F)F)c1)C2,?,?,-15%,.,.,-65*
COC(=O)N[C@H](c1ccccc1)C(C(=O)OC)C(=O)OC,.,.,.,.,28%[14.2 µM],.
Cc1ccc(C)c2[nH]c(=O)c(CN(CC3CCCO3)C(=S)NCc3ccco3)cc12 (stereo not given),-4%,-21%,7%,-24%[46.1 µM],?,0
